A number with no mark means an inactive call. Records with an inconclusive call do not appear. Entries that show only a call come without a potency. Calls of active or inactive are those of the source. The call rests on the fitted dose curve.

One assay deals with Acetylcholinesterase (Homo sapiens) (UniProt P22303). The assay is described as follows: Acetylcholinesterase (AChE) small molecule antagonists: fluorescence cell-based qHTS assay (AID 1347398). Further: nearly all actives have a fitted effect of over 50% in size. To be noted: SH-SY5Y cells; Potency: AChE activity; outcome: AChE activity; series mostly up to 115 µM. Put shortly: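 Thiocholine generated from acetylthiocholine by SH-SY5Y cell AChE is detected with Thiolite Green (Ex/Em 490/520 nm) after 40 min at room temperature, following 30 min compound pretreatment at 37 C.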
Chain of Acetylcholinesterase (Homo sapiens) (P22303 whole entry, looked up): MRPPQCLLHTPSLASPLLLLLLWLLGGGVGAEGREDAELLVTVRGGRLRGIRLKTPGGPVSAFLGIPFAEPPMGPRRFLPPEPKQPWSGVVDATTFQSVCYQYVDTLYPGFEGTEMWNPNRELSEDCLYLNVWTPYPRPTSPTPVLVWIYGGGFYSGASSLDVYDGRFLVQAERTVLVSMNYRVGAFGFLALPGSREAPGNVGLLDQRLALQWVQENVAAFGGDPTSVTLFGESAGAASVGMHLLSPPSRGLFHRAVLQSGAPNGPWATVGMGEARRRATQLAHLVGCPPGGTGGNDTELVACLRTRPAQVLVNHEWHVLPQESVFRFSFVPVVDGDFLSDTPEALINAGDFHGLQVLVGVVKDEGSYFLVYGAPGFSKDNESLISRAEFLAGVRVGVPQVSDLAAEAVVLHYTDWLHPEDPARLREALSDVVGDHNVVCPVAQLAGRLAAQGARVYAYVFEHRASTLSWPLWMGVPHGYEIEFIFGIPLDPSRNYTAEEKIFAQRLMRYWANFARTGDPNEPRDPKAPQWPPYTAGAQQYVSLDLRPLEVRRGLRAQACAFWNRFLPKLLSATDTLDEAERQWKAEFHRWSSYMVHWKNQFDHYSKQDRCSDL
As to `CN(C)c1ccc(Cc2ccc(N(C)C)cc2)cc1`, the Potency result is “inactive”.
On the same count and under the same terms, the result for `CC(C)(O)C#CC(C)(C)O` reads “inactive”.
On to `CSCCC=O`, for which the Potency result is “inactive”.
Same read-out and setting: the result for `CC(=O)/C=C/C1C(C)=CCC(C)C1(C)C` (stereo not given) reads “inactive”; that for `COC(=O)c1cccc(C(=O)OC)c1`, “inactive”; that for `CN1C(C(=O)Nc2ccccn2)=C(O)c2sccc2S1(=O)=O`, “inactive”.
On the same count and under the same terms, with `CC(=O)c1ccccc1[N+](=O)[O-]` the entry was “inactive”.
On the same count and under the same terms, with `O=C(O)c1cc(=O)[nH]c(=O)[nH]1` the entry was “inactive”.
With `Nc1ccc(Oc2cccc(Oc3ccc(N)cc3)c2)cc1`, the Potency entry was “inactive”.
On the same count and under the same terms, with `COc1c(Cl)c(Cl)c(Cl)c(Cl)c1Cl` the entry was “inactive”.
In the case of `O=C(O)CN(CCOCCOCCN(CC(=O)O)CC(=O)O)CC(=O)O`, the activity change, negative = inhibition is 2.07% [at 0.439 µM].
As to `CCCCOC(=O)c1ccc(N)cc1`, the Potency result is “inactive”.
Still for that read-out and setting: the result for `OCC1CCC(CO)CC1` (stereo not given) reads “inactive”.
The same measure, in the same setting: with `CC(C)c1ccccc1O` the entry was “inactive”.
Same read-out and setting: the result for `C[Si](C)(C)Cl` reads “inactive”; that for `CC(C)CC(=O)OCc1ccccc1`, “inactive”.
In the case of `Cc1cccc(OCC(O)CNC(C)(C)C)c1C` (stereo not given), the Potency result is “inactive”.
On the same count and under the same terms, the result for `O=Cc1ccccc1[N+](=O)[O-]` reads “inactive”.
On the same count and under the same terms, the result for `CCCCN(CCCC)CCCC` reads “inactive”; that for `Oc1ccc(Cl)cc1Sc1cc(Cl)ccc1O`, “inactive”.
As to `O=C(O)c1ccccc1-n1cc(C(=O)O)c(=O)c2cc(Nc3c(F)cc(F)cc3Cl)c(Cl)cc21`, the Potency result was “inactive”.
On the same count and under the same terms, the result for `O=C1c2cccc(O)c2C(=O)c2c(O)cc(CO)cc21` reads “inactive”; that for `Cc1nnc(C(=O)NC(C)(C)c2nc(C(=O)NCc3ccc(F)cc3)c(O)c(=O)n2C)o1`, “inactive”; that for `F[Si-2](F)(F)(F)(F)F`, “inactive”.
On the same count and under the same terms, the result for `OC1OC[C@@H](O)[C@H](O)[C@H]1O` (stereo not given in full) reads “inactive”; that for `Cc1cn([C@H]2C[C@H](N=[N+]=[N-])[C@@H](CO)O2)c(=O)[nH]c1=O`, “inactive”.
Still for that read-out and setting: with `CCCC(C)C(=O)O` (stereo not given) the entry was “inactive”; with `C=CCCCCCC`, “inactive”.
Regarding `O=C1c2ccccc2C(=O)c2c(O)ccc(O)c21`, the Potency entry was “inactive”.
On the same count and under the same terms, with `CCCCNc1ccccc1` the entry was “inactive”; with `CCNc1nc(NC(C)(C)C)nc(OC)n1`, “inactive”.
For the compound `N[C@@H](COP(=O)(O)O)C(=O)O`, the activity change, negative = inhibition is 4.21% [at 23.8 µM].
Consider `Cc1cc(N)no1`, for which the Potency result was “inactive”.
The same measure, in the same setting: with `O=C1NCCN1` the entry was “inactive”; with `CCC(=O)OCc1ccccc1`, “inactive”; with `CC(O)(P(=O)(O)O)P(=O)(O)O`, “inactive”.
The same measure, in the same setting: with `CCCCC(CC)COC(C)=O` (stereo not given) the entry was “inactive”; with `CCC(C)(C)C1CCC(O)CC1` (stereo not given), “inactive”; with `OCCN1C[C@H](O)[C@@H](O)[C@H](O)[C@H]1CO`, “inactive”.
Consider `O=Nc1ccc(O)cc1`, for which the Potency result is “inactive”.

For another assay the target is unchanged. The assay can be described thus: Acetylcholinesterase (AChE) small molecule antagonists: enzyme-based qHTS assay with human liver microsomes (AID 1347399). Further: nearly all actives have a fitted effect of over 60% in size. To be noted: Potency: qHTS inhibition; outcome: qHTS inhibition; series mostly up to 115 µM. In a few lines: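 Recombinant human AChE (50 mU/mL in the enzyme mix) and human liver microsomes (0.25 mg/mL final) were preincubated with compound and NADPH (0.25 mg/mL final) for 30 min at 37 C. Acetylthiocholine/DTNB was then added; thiocholine was read colorimetrically after 10 min at room temperature.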
(qHTS replaces the single test concentration by a dilution series.)
`CN(C)c1ccc(Cc2ccc(N(C)C)cc2)cc1`: the Potency entry was “inactive”.
Same read-out and setting: the result for `CC(C)(O)C#CC(C)(C)O` reads “inactive”; that for `CSCCC=O`, “inactive”; that for `CC(=O)/C=C/C1C(C)=CCC(C)C1(C)C` (stereo not given), “inactive”.
Still for that read-out and setting: with `COC(=O)c1cccc(C(=O)OC)c1` the entry was “inactive”.
As for `CN1C(C(=O)Nc2ccccn2)=C(O)c2sccc2S1(=O)=O`, the Potency entry was “inactive”.
Still for that read-out and setting: with `CC(=O)c1ccccc1[N+](=O)[O-]` the entry was “inactive”.
Still for that read-out and setting: with `O=C(O)c1cc(=O)[nH]c(=O)[nH]1` the entry was “inactive”.
On the same count and under the same terms, with `Nc1ccc(Oc2cccc(Oc3ccc(N)cc3)c2)cc1` the entry was “inactive”; with `COc1c(Cl)c(Cl)c(Cl)c(Cl)c1Cl`, “inactive”.
For `O=C(O)CN(CCOCCOCCN(CC(=O)O)CC(=O)O)CC(=O)O`, the activity change, negative = inhibition is -0.252% [at 0.435 µM].
On to `CCCCOC(=O)c1ccc(N)cc1`, for which the Potency result is “inactive”.
The same measure, in the same setting: with `OCC1CCC(CO)CC1` (stereo not given) the entry was “inactive”; with `CC(C)c1ccccc1O`, “inactive”; with `C[Si](C)(C)Cl`, “inactive”.
Still for that read-out and setting: the result for `CC(C)CC(=O)OCc1ccccc1` reads “inactive”; that for `Cc1cccc(OCC(O)CNC(C)(C)C)c1C` (stereo not given), “inactive”.
The same measure, in the same setting: with `O=Cc1ccccc1[N+](=O)[O-]` the entry was “inactive”; with `CCCCN(CCCC)CCCC`, “inactive”; with `Oc1ccc(Cl)cc1Sc1cc(Cl)ccc1O`, “inactive”.
Turning to `O=C(O)c1ccccc1-n1cc(C(=O)O)c(=O)c2cc(Nc3c(F)cc(F)cc3Cl)c(Cl)cc21`, the Potency result was “inactive”.
Regarding `O=C1c2cccc(O)c2C(=O)c2c(O)cc(CO)cc21`, the Potency result is “inactive”.
As to `Cc1nnc(C(=O)NC(C)(C)c2nc(C(=O)NCc3ccc(F)cc3)c(O)c(=O)n2C)o1`, the Potency result was “inactive”.
As for `F[Si-2](F)(F)(F)(F)F`, the Potency entry was “inactive”.
On the same count and under the same terms, with `OC1OC[C@@H](O)[C@H](O)[C@H]1O` (stereo not given in full) the entry was “inactive”; with `Cc1cn([C@H]2C[C@H](N=[N+]=[N-])[C@@H](CO)O2)c(=O)[nH]c1=O`, “inactive”.
On the same count and under the same terms, with `CCCC(C)C(=O)O` (stereo not given) the entry was “inactive”; with `C=CCCCCCC`, “inactive”; with `O=C1c2ccccc2C(=O)c2c(O)ccc(O)c21`, “inactive”.
Turning to `CCCCNc1ccccc1`, the Potency entry is “inactive”.
Same read-out and setting: with `CCNc1nc(NC(C)(C)C)nc(OC)n1` the entry was “inactive”.
As for `N[C@@H](COP(=O)(O)O)C(=O)O`, the activity change, negative = inhibition is 4.37% [at 23.6 µM].
For `Cc1cc(N)no1`, the Potency result was “inactive”.
Consider `O=C1NCCN1`, for which the Potency entry is “inactive”.
The same measure, in the same setting: with `CCC(=O)OCc1ccccc1` the entry was “inactive”.
Same read-out and setting: with `CC(O)(P(=O)(O)O)P(=O)(O)O` the entry was “inactive”; with `CCCCC(CC)COC(C)=O` (stereo not given), “inactive”.
On the same count and under the same terms, the result for `CCC(C)(C)C1CCC(O)CC1` (stereo not given) reads “inactive”; that for `OCCN1C[C@H](O)[C@@H](O)[C@H](O)[C@H]1CO`, “inactive”.
For `O=Nc1ccc(O)cc1`, the Potency result is “inactive”.

Source of the values: PubChem BioAssay (Tox21).
